Source: PubChem (several laboratories)
eIF4E-4G inh: inhibitors of eIF4E and eIF4G interaction in translation initiation; P63073+Q04637; 220,000 tested, 0.37% active; AID 782; inhibition, % at 21.7 µM; TR-FRET eIF4E-eIF4GI(517-606) binding, 2 h;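 active means inhibition above about 30%, limit read from the data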;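 further: 0% = full FRET control wells and 100% = background wells lacking eIF4GI fragment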
PABP polyA inh: PABP-poly(A) binding inhibition | P11940 | AID 2014 | calls only at 35 µM | PABP-poly(A) RNA binding, fluorescence polarization | 290,000 tested, 1% active;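 further: calls also rest on retests at 20 µM and on dose response follow-up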
MLLE-PAM2 inh: blocks PAM2 peptide binding to the PABP1 MLLE domain; P11940; 360,000 tested, 0.36% active; GST-MLLE / FITC-PAM2 fluorescence polarization; inhibition, % at 20 µM; AID 588489; in the data active means inhibition above about 35%, passing the limit was not always enough;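 further: plate controls were DMSO wells with GST-MLLE for no effect and wells lacking GST-MLLE protein for full effect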
eIF4H FP inh: inhibitors of RNA binding by human eIF4H; 290,000 tested, 0.94% active; eIF4H fluorescence polarization binding assay; inhibition, % at 35 µM; Q15056; AID 2012;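 further: calls also rest on retests at 20 µM and on dose response follow-up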
EBV gp42 inh: inhibitors of Epstein-Barr virus glycoprotein 42; Q1HVG2; Fluorescence polarization binding assay, mP read-out; inhibition, % (tested at 21.74 µM); 220,000 tested, 0.42% active; in the data active means inhibition above about 50%
Target sequence (Q1HVG2 whole entry, looked up): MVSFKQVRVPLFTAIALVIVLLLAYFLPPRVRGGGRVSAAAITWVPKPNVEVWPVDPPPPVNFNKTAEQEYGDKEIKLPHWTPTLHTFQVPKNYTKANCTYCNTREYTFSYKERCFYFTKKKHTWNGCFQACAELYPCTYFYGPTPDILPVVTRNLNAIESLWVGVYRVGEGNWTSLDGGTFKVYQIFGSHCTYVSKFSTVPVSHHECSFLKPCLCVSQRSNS
* marks the source's active call; other numbers are inactive results. Hits are enriched below; roughly 1.7% of the tested compounds scored in any of these assays. Unless noted, how the calls were made is not given here.

Screening O=C(C[n+]1ccccc1)Nc1ccccc1Br returned eIF4E-4G inh 3, PABP polyA inh inactive, MLLE-PAM2 inh -4, eIF4H FP inh -10 and EBV gp42 inh -21.
Screening NC(=O)NOCc1c(Cl)cccc1Cl returned eIF4E-4G inh 3, PABP polyA inh inactive, MLLE-PAM2 inh 4, eIF4H FP inh 1 and EBV gp42 inh -9.
Cc1ncc([N+](=O)[O-])n1Cc1ccccc1F was read as eIF4E-4G inh 7, PABP polyA inh inactive, MLLE-PAM2 inh 0, eIF4H FP inh -4 and EBV gp42 inh -11.
`CN(C)CCOC(=O)CCCCCCCCC(=O)OCCN(C)C` gave eIF4E-4G inh 2, PABP polyA inh inactive, MLLE-PAM2 inh 15, eIF4H FP inh 1 and EBV gp42 inh -5.
CCCN1C(=O)SC(CC(=O)Nc2ccc(C)cc2)C1=O (configuration not stated) was read as eIF4E-4G inh -1, PABP polyA inh inactive, MLLE-PAM2 inh 45*, eIF4H FP inh -4 and EBV gp42 inh -9.
`N#Cc1cccc(NC(=O)CSc2ccc3c4c(cccc24)C(=O)c2ccccc2-3)c1` gave eIF4E-4G inh 4, PABP polyA inh inactive, MLLE-PAM2 inh 103, eIF4H FP inh 126 and EBV gp42 inh 107*.
COc1ccc(-c2nnc(SCC(=O)Nc3c(Cl)cc(Cl)cc3C(=O)O)o2)cc1 was read as MLLE-PAM2 inh -54.
Screening CC1=CCC(C(=O)O)C(C(=O)Nc2ccc(-c3nc4ccc(C)cc4s3)cc2)C1 (configuration not stated) returned eIF4E-4G inh 80*, PABP polyA inh inactive, MLLE-PAM2 inh -7, eIF4H FP inh 8 and EBV gp42 inh -10.
Screening CCOC(=O)C1=C(CSc2nc(-c3ccncc3)ccc2C#N)OC(N)=C(C#N)C1c1ccc(OC)cc1 (configuration not stated) returned eIF4E-4G inh 0, PABP polyA inh inactive, MLLE-PAM2 inh -18, eIF4H FP inh 122 and EBV gp42 inh -50.
Screening COc1cc(C2Nc3cccc4cccc(c34)N2)cc(OC)c1O returned eIF4E-4G inh 14, PABP polyA inh inactive, MLLE-PAM2 inh 17, eIF4H FP inh 86 and EBV gp42 inh 12.
For O=c1[nH]c2cc3c(cc2cc1CN(Cc1nnnn1CC1CCCO1)C1CCCC1)OCO3 (configuration not stated) the results were eIF4E-4G inh 2, PABP polyA inh active, MLLE-PAM2 inh 64*, eIF4H FP inh 76 and EBV gp42 inh -3.
Oc1c(C=Nc2ccccc2Cl)[nH]c2ccccc12 was read as eIF4E-4G inh 3, PABP polyA inh inactive, MLLE-PAM2 inh 43*, eIF4H FP inh -3 and EBV gp42 inh 3.
`c1ccc(N2CC3CCc4ccccc4C3=N2)cc1` (configuration not stated) gave eIF4E-4G inh 3, PABP polyA inh inactive, MLLE-PAM2 inh 0, eIF4H FP inh 0 and EBV gp42 inh -16.
COc1ccc(NC(=O)CSc2nnc(-c3ccccc3C)n2N)cc1 was read as eIF4E-4G inh 1, PABP polyA inh inactive, MLLE-PAM2 inh 37*, eIF4H FP inh 0 and EBV gp42 inh -21.
For Cc1ccc(OCCn2c(C3CC(=O)N(Cc4ccccc4)C3)nc3ccccc32)cc1 (configuration not stated) the results were eIF4E-4G inh 1, PABP polyA inh inactive, MLLE-PAM2 inh -10, eIF4H FP inh -12 and EBV gp42 inh 73*.
`CCOC(=O)/C(C#N)=C/c1ccc(N2CCN(C)CC2)cc1` gave eIF4E-4G inh 4, PABP polyA inh inactive, MLLE-PAM2 inh -26, eIF4H FP inh active and EBV gp42 inh -50.
Screening O=C(/C=C/c1ccco1)OCn1nnc2ccccc2c1=O returned eIF4E-4G inh 7, PABP polyA inh active, MLLE-PAM2 inh 5, eIF4H FP inh 68* and EBV gp42 inh -9.
Cc1cc2cc(CNC(=O)Cc3cccs3)ccc2n1C was read as eIF4E-4G inh -20, PABP polyA inh inactive, MLLE-PAM2 inh 39*, eIF4H FP inh 40 and EBV gp42 inh 2.
`O=C(CC(c1ccccc1)C1CCCCC1=O)c1ccccc1` (configuration not stated) gave MLLE-PAM2 inh -10.
O=S(=O)(NC1C2CC3CC(C2)CC1C3)c1ccccc1 (configuration not stated) was read as MLLE-PAM2 inh 0.
`O=C(CCN1C(=O)/C(=C/c2ccco2)SC1=S)Nc1ccc(C(=O)O)c(O)c1` gave PABP polyA inh active, MLLE-PAM2 inh -8 and eIF4H FP inh 86*.
`Cc1ccc(Cl)cc1N1CCN(C(=O)CN(c2ccccc2)S(=O)(=O)N(C)C)CC1` gave eIF4E-4G inh 13, PABP polyA inh inactive, MLLE-PAM2 inh 7, eIF4H FP inh 62* and EBV gp42 inh 8.
Screening CCCc1cc(=O)oc2cc(C)c(CN3CCCC3)c(O)c12 returned eIF4E-4G inh -1, PABP polyA inh active, MLLE-PAM2 inh -37, eIF4H FP inh 80* and EBV gp42 inh -16.
Screening COc1cc(N2CCCC2)c(OC)cc1/C=C(/C#N)c1ccc(Br)cc1 returned eIF4E-4G inh -3, PABP polyA inh inactive, MLLE-PAM2 inh -24, eIF4H FP inh 127 and EBV gp42 inh 95*.
Screening COc1ccc(NC(=O)c2cccc(Oc3ccccc3)c2)cn1 returned PABP polyA inh inactive, MLLE-PAM2 inh 8 and eIF4H FP inh -4.
`CCCCC(=O)Nc1ccc2oc(-c3ccncc3)nc2c1` gave eIF4E-4G inh 55*, PABP polyA inh inactive, MLLE-PAM2 inh 5, eIF4H FP inh 9 and EBV gp42 inh -15.
`CCOC(=O)c1cc(-c2ccccc2C)nn1CC1CC(c2cccnc2)=NO1` (configuration not stated) gave MLLE-PAM2 inh 8.
Screening Cc1cc(C)c(NC(=O)NC(=O)c2ccc(F)cc2)c(C)n1 returned eIF4E-4G inh -4, PABP polyA inh active, MLLE-PAM2 inh 4, eIF4H FP inh 76* and EBV gp42 inh -14.
CCc1nn2c(=O)cc(COc3ccc(/C=C4\C(=N)N5N=C(CC(C)C)SC5=NC4=O)cc3)nc2s1 was read as eIF4E-4G inh 10, PABP polyA inh inactive, eIF4H FP inh 17 and EBV gp42 inh 9.
Screening CCc1nnc(NC(=O)CSc2ccc(-c3ccco3)nn2)s1 returned eIF4E-4G inh 20, PABP polyA inh active, MLLE-PAM2 inh -3, eIF4H FP inh 95* and EBV gp42 inh 19.
Screening O=C(CSc1nncc2ccccc12)N1CCOCC1 returned eIF4E-4G inh -2, PABP polyA inh inactive, MLLE-PAM2 inh 42*, eIF4H FP inh -6 and EBV gp42 inh -17.
`COc1ccccc1C1CC(c2cccs2)=NN1C(=O)CCC(=O)O` (configuration not stated) gave PABP polyA inh inactive, MLLE-PAM2 inh -27 and eIF4H FP inh -12.
`Cc1ccc(S(=O)(=O)N2CCOCC2)cc1NC(=O)CSc1nnc(NC2CC2)s1` gave MLLE-PAM2 inh -3.
